Sampled rows, rich in hits. Any-hit rate of the full collection: about 0.82%.
PrPC TRFRET – reduces human prion protein on the cell surface | inhibition, % at 13.8 µM | hit rate 0.43% among 370,000 | cell surface PrPC, TR-FRET read-out | P04156; in the data active = inhibition above about 24%
DUSP3 inh – inhibitors of human VHR1 phosphatase (DUSP3) | recombinant VHR phosphatase, pNPP absorbance | hit rate 0.52% among 290,000 | inhibition, % at 13.3 µM; in the data active = inhibition above about 50%
TcdB GH inh – blocks C. difficile toxin B glycohydrolase activity; TcdB glycohydrolase enzymatic assay, plate reader; inhibition, % at 9.99 µM; hit rate 0.24% among 350,000; AID 652162; in the data active = inhibition above about 10%
PrPC confirm – cell surface PrPC inhibition, TR-FRET confirmation. cell surface PrPC level. shares compounds with PrPC TRFRET. hit rate 65% among 1,500. AID 743200. inhibition, % at 13.8 µM; in the data active = inhibition above about 25%
LD9 cytotox – kills or reduces viability of LD9 cells in PrPc counter-screen; shares compounds with PrPC TRFRET; LD9 cells cytotoxicity, luminescence viability; inhibition, % at 13.8 µM; hit rate 29% among 1,500; AID 743201; in the data active = inhibition above about 9.5%
Large screens that a line does not name were inactive (follow-up assays come after a bar, where shown).

NC(=O)c1ccccc1NC(=O)COc1ccc(Cl)cc1	none
C[C@H](CO)N1C[C@H](C)[C@@H](CN(C)C(=O)Nc2ccccc2)OCCCC[C@H](C)Oc2ccc(NS(C)(=O)=O)cc2C1=O	none (no result: PrPC TRFRET, DUSP3 inh)
O=c1nc(SCc2cccc(C(F)(F)F)c2)nc2ccccn12	PrPC TRFRET 34 | PrPC confirm inactive | LD9 cytotox inactive
Cc1noc(C)c1S(=O)(=O)Nc1ccc2c(c1)CC(=O)N([C@@H](C)CO)C[C@H](C)[C@@H](CN(C)Cc1ccncc1)O2	none (no result: PrPC TRFRET, DUSP3 inh)
CC(=O)c1c(C)[nH]c(C(=O)CSc2nnc(N)s2)c1C	PrPC TRFRET 30 | PrPC confirm 30 | LD9 cytotox inactive
COCCNC(=O)C[C@H]1C[C@@H]2c3cc(N(C)C)ccc3O[C@@H]2[C@@H](CO)O1	none (no result: PrPC TRFRET, DUSP3 inh)
O=C(Nc1ccccc1N1CCOCC1)c1cc2c(s1)CCCCC2	none
C[C@H](CO)N1C[C@H](C)[C@H](CN(C)Cc2ccc(C(=O)Nc3ccccc3N)cc2)Oc2ccc(NS(=O)(=O)c3cccs3)cc2C1=O	none (no result: PrPC TRFRET, DUSP3 inh)
CCc1ccccc1Nc1nn2c(=O)c3ccc(C(=O)NCc4ccccn4)cc3nc2s1	PrPC TRFRET 38 | PrPC confirm 25 | LD9 cytotox inactive
NCC[C@@H]1CC[C@@H](NC(=O)C2CCCC2)[C@@H](CO)O1	none (no result: PrPC TRFRET, DUSP3 inh)
CC(C)NC(=O)N(C)C[C@H]1OCc2ccccc2-c2ccccc2C(=O)N([C@@H](C)CO)C[C@@H]1C	none (no result: PrPC TRFRET, DUSP3 inh)
O=C(Nc1ccc(N2CCOCC2)cc1)c1cc2c(s1)CCCCC2	PrPC TRFRET 25 | PrPC confirm inactive | LD9 cytotox 12
Cc1onc(-c2c(Cl)cccc2Cl)c1C(=O)Nc1ccc2c(c1)OCCO2	none (no result: TcdB GH inh)
COc1ccc(C(=O)Nc2scc(-c3ccc(Cl)cc3Cl)c2C(N)=O)cc1	PrPC TRFRET 68 (no result: TcdB GH inh) | PrPC confirm 34 | LD9 cytotox inactive
O=C1NC2C(=CC(O)C(O)C2O)c2cc3c(c(O)c21)OCO3 (configuration not stated)	PrPC TRFRET 89 (no result: DUSP3 inh) | PrPC confirm 97 | LD9 cytotox 55
CNC[C@H]1Oc2ccc(NS(C)(=O)=O)cc2CC(=O)N([C@@H](C)CO)C[C@H]1C	none (no result: PrPC TRFRET, DUSP3 inh)
CN1C(=O)c2cc(NC(=O)C3CC3)ccc2OC[C@@H]2O[C@H](CC(=O)NCCN3CCCC3)CC[C@@H]21	none (no result: PrPC TRFRET, DUSP3 inh)
O=c1oc(-c2ccc([N+](=O)[O-])cc2)nc2ccccc12	none
NS(=O)(=O)c1c(Sc2ccccc2C(=O)O)ccc2ccccc12	PrPC TRFRET 34 | PrPC confirm 53 | LD9 cytotox inactive
CCc1nc(SCC(=O)NNC(=O)C(C)C)c2ccccc2n1	PrPC TRFRET 104 (no result: TcdB GH inh) | PrPC confirm 114 | LD9 cytotox inactive
CS(=O)(=O)Nc1ccc2c(c1)[C@H]1C[C@@H](CC(=O)NCc3ccccc3)O[C@H](CO)[C@H]1O2	none (no result: PrPC TRFRET, DUSP3 inh)
CCc1nc(SCC(=O)NNC(=O)C2CCCCC2)c2ccccc2n1	PrPC TRFRET 60 (no result: TcdB GH inh) | PrPC confirm 114 | LD9 cytotox inactive
O=C(NCC[C@@H]1CC[C@H](NS(=O)(=O)c2cccc(Cl)c2)[C@H](CO)O1)c1cnccn1	none (no result: PrPC TRFRET, DUSP3 inh)
N#C/C(=C\c1ccc(O)c(O)c1)C(=O)c1ccc(O)c(O)c1	none (no result: DUSP3 inh)
C[C@@H]1CN([C@H](C)CO)C(=O)c2cccc(NC(=O)Nc3ccc4c(c3)OCO4)c2O[C@H]1CN(C)Cc1ccccc1	none (no result: PrPC TRFRET, DUSP3 inh)
CCc1nc(SCC(=O)Nc2ccc(N(C)C)cc2)c2ccccc2n1	PrPC TRFRET 61 | PrPC confirm 81 | LD9 cytotox inactive
CC1CCN(C(=O)CSc2nnc(CSc3ncccn3)n2C)CC1	PrPC TRFRET 25 (no result: TcdB GH inh) | PrPC confirm inactive | LD9 cytotox inactive
COC(=O)C1=C(C(=O)OC)C2OC1c1cc3ccccc3cc12	PrPC TRFRET 45 (no result: DUSP3 inh) | PrPC confirm inactive | LD9 cytotox 98
COC(=O)c1c(NC(=O)COc2ncnc3ccccc23)sc(C)c1C	none
Cc1c(C(=O)N2CCN(C)CC2)oc2ccc(Br)cc12	none
Cc1ccn(-c2ccc([N+](=O)[O-])cc2)n1	none (no result: TcdB GH inh)
COc1nc(-c2ccccc2)cc(-c2ccc(OC)c(OC)c2)n1	none (no result: TcdB GH inh)
Cc1ccc(S(=O)(=O)N2CCCC2C(=O)O)cc1 (configuration not stated)	none
CC(C)(C)NC(=O)CN(C(=O)CCC(=O)Nc1nccs1)c1ccc(F)cc1	none
O=C(Nc1cccc(S(=O)(=O)Nc2ccc(Cl)cc2)c1)c1cc2c(s1)CCCC2	PrPC TRFRET 27 (no result: TcdB GH inh) | PrPC confirm 32 | LD9 cytotox inactive
CCOC(=O)c1c(-c2ccc(C)s2)csc1N	PrPC TRFRET 70 | PrPC confirm 54 | LD9 cytotox inactive
C[C@@H]1CN([C@@H](C)CO)C(=O)c2cc(NS(=O)(=O)c3ccc(F)cc3)ccc2O[C@@H](C)CCCCO[C@H]1CN(C)C(=O)C1CCCCC1	none (no result: PrPC TRFRET, DUSP3 inh)
CC1=CC(c2ccccc2)n2nc(N3C(=O)CCC3=O)nc2N1 (configuration not stated)	none (no result: TcdB GH inh)
COc1ccc(CN(C)C[C@H]2OCCCC[C@@H](C)Oc3ccc(NC(=O)c4ccncc4)cc3C(=O)N([C@@H](C)CO)C[C@H]2C)cc1	none (no result: PrPC TRFRET, DUSP3 inh)
C[C@@H]1CN([C@@H](C)CO)C(=O)Cc2cc(NS(C)(=O)=O)ccc2O[C@@H]1CN(C)C(=O)Nc1ccccc1	none (no result: PrPC TRFRET, DUSP3 inh)
Cc1cc(N2CCN(C(=O)c3ccco3)CC2)n2ncnc2n1	none (no result: TcdB GH inh)
O=C(Nc1ccccn1)c1c(O)c2cccc3c2n(c1=O)CCC3	none (no result: TcdB GH inh)
O=C(NCC1CCCO1)C1CCCN(S(=O)(=O)c2ccc(F)cc2)C1 (configuration not stated)	none
O=C(Nc1cc(S(=O)(=O)N2CCOCC2)ccc1N1CCCC1)c1cc2c(s1)CCCC2	PrPC TRFRET 52 (no result: DUSP3 inh, TcdB GH inh) | PrPC confirm 75 | LD9 cytotox inactive
O=C1NC2C(O)C(O)C(O)C(O)C2c2cc3c(c(O)c21)OCO3 (configuration not stated)	PrPC TRFRET 90 (no result: DUSP3 inh) | PrPC confirm 100 | LD9 cytotox 32
COc1cc(/C=N/n2nnnc2N)ccc1OCC(N)=O	none (no result: PrPC TRFRET, TcdB GH inh)
C[C@H]1CN([C@@H](C)CO)S(=O)(=O)c2ccc(C#Cc3ccccc3)cc2O[C@H]1CN(C)S(C)(=O)=O	none (no result: PrPC TRFRET, DUSP3 inh)
CCCNC(=O)N(C)C[C@H]1Oc2ncc(C#Cc3ccncc3)cc2C(=O)N([C@H](C)CO)C[C@@H]1C	none (no result: PrPC TRFRET, DUSP3 inh)
CN=C(Nc1cccc(Cl)c1)SC1CC(=O)N(c2ccc(OC)cc2)C1=O (configuration not stated)	PrPC TRFRET 30 | PrPC confirm inactive | LD9 cytotox inactive
O=C(c1ccc(Br)c([N+](=O)[O-])c1)N1CCN(Cc2ccccc2)CC1	none
CO[C@H]1CN(C)C(=O)c2ccc(NC(=O)C3CC3)cc2OC[C@@H](C)N(Cc2ccncc2)C[C@H]1C	none (no result: PrPC TRFRET, DUSP3 inh)
COc1ccc(C(=O)Nc2nc3c(s2)CCCC3)cc1S(=O)(=O)N1CCCc2ccccc21	PrPC TRFRET 28 (no result: TcdB GH inh) | PrPC confirm inactive | LD9 cytotox inactive
CCOC(=O)c1c(NC(=O)COc2ncnc3ccccc23)sc(C(C)=O)c1C	PrPC TRFRET 29 (no result: TcdB GH inh) | PrPC confirm 36 | LD9 cytotox inactive
CC(=O)c1ccc(N2CCN(S(=O)(=O)c3c(C(=O)N4CCCC4)c(C)n(C)c3C)CC2)cc1	none
O=C(NC1CCCCCC1)c1cc(S(=O)(=O)N2CCOCC2)ccc1N1CCCCC1	PrPC TRFRET 28 (no result: TcdB GH inh) | PrPC confirm inactive | LD9 cytotox inactive
O=C(Nc1cc(Br)ccc1C(=O)NCc1cccc(O)c1)c1ccccc1	none (no result: PrPC TRFRET, DUSP3 inh)

Source: PubChem
